# Screening results deposited in PubChem BioAssay by Paczesny and Yang Labs, IUPUI and University of Michigan.
# Many of the other results were omitted from the sample, so hits are more common in it than they were.
# ST2 inh: blocks human ST2 binding to IL-33. Q01638. AlphaLISA ST2-Fc/biotin-IL-33 interaction, 1 h. inhibition, % for hits at 17 µM. 78,000 compounds, 2.3% hits; in the data active = inhibition above about 30%
# Target sequence (Q01638 whole entry, looked up): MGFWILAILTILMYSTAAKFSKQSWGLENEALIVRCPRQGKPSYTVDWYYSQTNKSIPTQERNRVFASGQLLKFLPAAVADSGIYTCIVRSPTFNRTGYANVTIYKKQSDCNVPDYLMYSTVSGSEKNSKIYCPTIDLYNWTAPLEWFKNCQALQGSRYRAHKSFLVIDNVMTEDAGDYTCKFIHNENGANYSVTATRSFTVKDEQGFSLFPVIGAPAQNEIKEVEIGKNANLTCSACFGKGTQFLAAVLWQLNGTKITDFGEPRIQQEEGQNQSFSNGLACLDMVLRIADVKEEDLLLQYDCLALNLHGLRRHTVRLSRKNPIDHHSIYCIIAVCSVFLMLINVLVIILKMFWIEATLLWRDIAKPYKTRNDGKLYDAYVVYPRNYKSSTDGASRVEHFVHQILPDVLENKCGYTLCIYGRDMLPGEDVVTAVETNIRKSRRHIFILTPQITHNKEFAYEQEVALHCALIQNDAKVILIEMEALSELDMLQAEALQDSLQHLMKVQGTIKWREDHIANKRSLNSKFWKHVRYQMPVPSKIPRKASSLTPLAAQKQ
# * marks the source's active call; other numbers are inactive results; i = inactive.
SMILES,ST2 inh
O=c1cc(-c2ccccc2)c2ccc(O)c(O)c2o1,i
Cc1cccc(C2=N/C(=C\c3sccc3C)C(=O)O2)c1,37.0%*
O=C1C2[C@H](C(=O)N1c1cccc(Br)c1)C1c3ccccc3C2(C(=O)O)c2ccccc21 (some centres not stated),i
O=C1Nc2ccc(Br)cc2C(O)(C(=O)NCc2ccccc2)N1c1ccccc1 (configuration not stated),i
COc1ccc(NC2(C(=O)N3[C@@H]4CC[C@H]3CNC(=O)C4)CCCC2)cc1,i
O=C(O)c1ccc(CN2Cc3[nH]cnc3C[C@H]2c2nc(-c3cccc([N+](=O)[O-])c3)no2)cc1,i
COc1ccccc1/C=C/C1=NC(=C\c2cccc(Cl)c2)/C(=O)O1,34.0%*
CCOc1ccc(CC(=O)Nc2cc(N3CCCS3(=O)=O)ccc2C)cc1,i
CN1CCN(Cc2cc([N+](=O)[O-])ccc2O)CC1,i
Cc1ccc(S(=O)(=O)N2C/C(=C\c3ccccc3)c3c2cc([N+](=O)[O-])cc3[N+](=O)[O-])cc1,35.0%*
O=c1c2cnn(-c3ccccc3)c2ncn1Cc1ccc(F)cc1,i
O=C(CN1C(=O)CCSc2ccccc21)Nc1ccc(Br)cc1,i
COc1ccc(NC(=O)Cc2ccccc2[N+](=O)[O-])cc1OC,i
Fc1ccc(C(Nc2ccccn2)c2c[nH]c3ccccc23)cc1 (configuration not stated),i
COCC1CCCN(C(=O)c2cc(COc3cccc(C(C)=O)c3)[nH]n2)C1 (configuration not stated),i
COc1ccc(N2C(=O)NC(=O)/C(=C/c3cc(Br)c(O)c([N+](=O)[O-])c3)C2=O)cc1,i
Cc1ccc([C@@H]2Nc3c(F)cccc3[C@@H]3C=CC[C@@H]32)cc1,i
COC(=O)C1=C(NC(=O)c2ccccc2Br)CCS1,31.0%*
C[C@@H]1O[C@@H](O[C@H]2[C@@H](OC(=O)[C@]34CCC(C)(C)CC3C3=CCC5[C@@]6(C)C[C@H](O)[C@H](O[C@@H]7O[C@H](C(=O)O)[C@@H](O)[C@H](O)[C@H]7O)[C@@](C)(CO)C6CC[C@@]5(C)[C@]3(C)CC4)OC[C@H](O)[C@@H]2O)[C@H](O)[C@H](O)[C@H]1O[C@@H]1OC[C@@H](O)[C@H](O)[C@H]1O (some centres not stated),i
Cc1cc(C)c(S(=O)(=O)N=C2C=CC(=O)c3ccccc32)c(C)c1,39.0%*
CCCOc1ccc(C(=O)N2CCOCC2)cc1OC,i
O=C(COc1ccc(Cl)cc1Cl)Nc1ccc(F)cc1F,i
OC(COc1ccc2c(c1)CCC2)CN1CCc2ccccc2C1 (configuration not stated),i
Cc1nc(C2CC2)ncc1C(=O)N(C)Cc1ccccc1-n1cccn1,i
COCCCNC(=O)c1ccc2c(c1)ncn2C1CCCC1,i
SMILES,ST2 inh
COc1ccc(N=Cc2ccc(Br)c([N+](=O)[O-])c2)cc1,38.0%*
O=C(NC1CCCCC1)N[C@H]1CO[C@H]2[C@@H]1OC[C@@H]2n1nnnc1Oc1ccc(-n2ccnc2)cc1,i
O=C1Nc2ccc(Br)cc2/C1=C/c1cccc(F)c1,30.0%*
COc1ccc(NS(=O)(=O)C[C@@]23CC[C@H](CC2=O)C3(C)C)cc1,i
CCCSc1nc2c(c(=O)n1-c1ccc(F)cc1)SCC2,i
CCc1nnc(CN2CCCC2c2nc3ccccc3s2)o1 (configuration not stated),i
COc1cccc(/C=C2\CS/C(=C\c3cccc(OC)c3OC)C2=O)c1OC,39.0%*
O=c1oc(-c2ccccc2)nc2ccc(Cl)cc12,i
CC1=C(C(=O)OCCc2ccccc2)C(c2ccc(N(C)C)cc2)C2=C(CC(C)(C)CC2=O)N1 (configuration not stated),i
O=C(c1ccccc1)c1ccc(/C=C/c2ccccn2)cc1,55.0%*
COc1ccccc1C(=O)Nc1ccc(Cl)c(N2CCCS2(=O)=O)c1,i
CCC(C)c1ccc(NC(=O)c2ccccc2[N+](=O)[O-])cc1 (configuration not stated),i
Cc1cc(C)n(-c2nc3ccccc3[nH]c2=O)n1,46.0%*
O=S(=O)(N=C(c1ccccc1F)N1CCOCC1)c1ccccc1,i
COc1ccc(Br)cc1/C=C1\N=C(c2ccc(OC)c([N+](=O)[O-])c2)OC1=O,i
Cc1ccc(O)c(C=Nc2ccc(Br)c3cccnc23)c1,97.0%*
CCc1ccc(-c2cn3c(C(=O)N4[C@@H]5CC[C@H]4CNC(=O)C5)csc3n2)cc1,36.0%*
COc1ccc(/C=C/C(=O)Nc2ccccc2C(=O)O)cc1OC,i
Cn1c(CN2C[C@H](O)C[C@H]2c2nc(-c3ccccc3)no2)nc2ccccc21,i
COc1ccc(Nc2c(-c3ccccn3)nc3ccc(Br)cn23)cc1,i
CCC1Oc2ccccc2N(CC(=O)N2CCN(CC)CC2)C1=O (configuration not stated),i
Cc1ccc(C(=O)N2CCN(C(=O)c3ccccc3)C2c2ccc(N(C)C)cc2)cc1 (configuration not stated),i
CCOC(=O)C(C)(C)Sc1nc2c(c(=O)n1-c1ccc(OCC)cc1)SCC2,43.0%*
O=C(c1cnnn1-c1ccccc1)N1CCOC(c2ccc(Cl)cc2)C1 (configuration not stated),i
Cc1ccc(S(=O)(=O)N(C)CC(=O)Nc2ccc(I)cc2)cc1,i
